Jurkat NFkB inh = inhibitors of the PMA/ionomycin-induced NF-kB reporter in Jurkat cells; 330,000 compounds, 0.53% hits; inhibition, % at 4 µM; PMA/ionomycin-induced NF-kB luciferase reporter, luminescence; in the data active = inhibition above about 50%
Mdm2 MdmX PPI = inhibitors of human Mdm2/MdmX interaction. AID 485346. inhibition, % at 8 µM. SaOS-2 split-luciferase Mdm2/MdmX complementation, luminescence. 330,000 compounds, 3% hits. O15151+Q00987;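 active = inhibition of at least 50% at 8 µM in the primary screen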
Target sequence (O15151 whole entry, looked up): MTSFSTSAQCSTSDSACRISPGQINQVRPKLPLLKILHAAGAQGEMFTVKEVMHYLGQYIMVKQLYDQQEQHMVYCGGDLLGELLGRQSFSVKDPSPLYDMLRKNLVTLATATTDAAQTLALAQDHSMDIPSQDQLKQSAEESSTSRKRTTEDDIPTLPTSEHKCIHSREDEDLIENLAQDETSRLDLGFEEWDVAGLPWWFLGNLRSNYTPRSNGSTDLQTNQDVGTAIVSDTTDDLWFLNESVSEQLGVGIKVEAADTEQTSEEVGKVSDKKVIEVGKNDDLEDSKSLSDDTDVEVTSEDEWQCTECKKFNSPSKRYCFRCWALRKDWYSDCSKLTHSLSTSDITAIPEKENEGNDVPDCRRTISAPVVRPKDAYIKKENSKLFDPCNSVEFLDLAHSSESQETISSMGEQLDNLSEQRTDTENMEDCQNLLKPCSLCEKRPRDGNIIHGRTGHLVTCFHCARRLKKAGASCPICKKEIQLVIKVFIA
Target sequence (Q00987 whole entry, looked up): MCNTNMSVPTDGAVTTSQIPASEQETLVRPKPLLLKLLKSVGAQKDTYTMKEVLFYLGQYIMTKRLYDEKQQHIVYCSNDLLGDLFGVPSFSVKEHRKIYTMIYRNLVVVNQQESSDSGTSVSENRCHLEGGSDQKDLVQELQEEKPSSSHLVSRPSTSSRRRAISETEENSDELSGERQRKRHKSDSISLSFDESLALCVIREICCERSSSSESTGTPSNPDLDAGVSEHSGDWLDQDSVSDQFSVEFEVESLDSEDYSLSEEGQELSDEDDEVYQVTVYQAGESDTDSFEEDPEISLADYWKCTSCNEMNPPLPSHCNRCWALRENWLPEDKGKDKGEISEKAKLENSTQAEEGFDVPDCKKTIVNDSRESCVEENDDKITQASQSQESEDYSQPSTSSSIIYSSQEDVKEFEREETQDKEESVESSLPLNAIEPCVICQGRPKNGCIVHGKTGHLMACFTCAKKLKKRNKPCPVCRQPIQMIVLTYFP
aSyn 5UTR inh = MLPCN primary screen, SNCA 5' untranslated region | alpha-synuclein 5'UTR reporter, inhibitor activity | inhibition, % (tested at 7.5 µM) | 300,000 compounds, 0.82% hits; in the data active = inhibition above about 60%;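 also: H4 neuroglioblastoma cells stably carrying SNCA 5'UTR luciferase fusion; 0% = DMSO wells and 100% = positive control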
697 NFkB inh = inhibitors of the PMA/ionomycin-induced NF-kB reporter in 697 B cells. 697 B-cell NF-kB luciferase reporter, 16 h. inhibition, % at 4 µM. AID 435022. 330,000 compounds, 0.33% hits; in the data active = inhibition above about 35%
Gli-Sufu antag = antagonists of Gli-Sufu signaling. 340,000 compounds, 0.74% hits. Sufu-KO-LIGHT fibroblasts, Gli luciferase reporter luminescence. inhibition, % at 5 µM;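 active = inhibition above about 55%, limit read from the data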;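 also: 0% = DMSO-treated cells and 100% = wells with medium but no cells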
KLF5 inh = kruppel-like factor 5 inhibition. DLD-1 KLF5 promoter-luciferase reporter, luminescence. inhibition, % at 5 µM. 290,000 compounds, 0.23% hits. AID 1700;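 active = inhibition above a per-plate limit of that plate's mean compound inhibition plus 3 SD, cut at about 60% in these data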;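 also: 0% = DMSO wells and 100% = LY294002 at 200 µM; higher means less KLF5 promoter-driven luciferase light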
Mdm2 MdmX conf = confirmation of human Mdm2/MdmX interaction inhibitors; inhibition, % at 8 µM; Mdm2-MdmX binding, luminescent assay; shares compounds with Mdm2 MdmX PPI; 10,000 compounds, 55% hits; AID 489028; in the data active = inhibition above about 40%
FLuc counter = counter-screen for Mdm2/MdmX inhibitors: full-length luciferase | inhibition, % at 8 µM | SaOS-2 full-length luciferase counterscreen, luminescence | AID 504607 | 6,200 compounds, 77% hits | shares compounds with Mdm2 MdmX PPI;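 active = mean inhibition at 8 µM reaching about 37%, which flags the compound as non-specific, limit read from the data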;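 also: p53-null SaOS-2 cells with luciferase driven by a doxycycline-inducible promoter; compound on cells about two nights before reading with doxycycline added after day one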
* = called active by the depositor; / = not tested or not shown; ! = not active in a repeat. Compounds with a hit are over-represented: about 4.1% of the library has one in this group of screens.

SMILES | Jurkat NFkB inh | Mdm2 MdmX PPI | aSyn 5UTR inh | 697 NFkB inh | Gli-Sufu antag | KLF5 inh | Mdm2 MdmX conf | others
Cc1ccc(Cn2c(C(C)Nc3nc(-c4ccc(F)cc4)cs3)nc3cc(C(F)(F)F)ccc32)cc1 (stereo not given) | 7.6 | 50.3* | -18.1 | 5.6 | -29.3 | / | -0.7
CCN(CC)c1ccc(/C=C(/C#N)c2nc3ccccc3[nH]2)c(OC(C)C)c1 | -57.7 | 79.8* | -211.1 | -132.0 | 38.5 | -41.1 | 76.7* | FLuc counter=87.6*
CC(C)C[C@H]1CN=C(Nc2ccccc2)N1CC1CCC(C(C)(C)C)CC1 (stereo not given in full) | 41.7 | 100.3* | / | -16.5 | -17.5 | / | 38.6 | FLuc counter=20.5
CCCc1ccc2oc(C(=O)N3CCN(C4CCS(=O)(=O)C4)CC3)c(C)c2c1 (stereo not given) | 10.8 | -13.8 | 14.5 | -0.5 | -9.1 | -10.2 | /
COc1ccc(NC(=O)c2sc3nc(C)cc(C)c3c2N)cc1 | -54.0 | -98.5 | -171.8 | -78.3 | -68.9 | -222.2 | /
Cc1ccc(NC(=O)c2cc(C(=O)c3cc(Cl)ccc3O)cn(-c3ccc(C)cc3)c2=O)cc1 | 1.8 | 87.7* | 37.2 | -8.6 | -7.5 | -5.9 | 85.8* | FLuc counter=43.8*
COc1cc(-c2nc(-c3ccc(NC(=O)c4ccc5c(c4)OCO5)cc3)no2)cc(OC)c1OC | -32.1 | 83.0* | 6.6 | -54.9 | 5.0 | -26.2 | 77.0* | FLuc counter=43.8*
CC[n+]1c(/C=C(/C)SC)sc2ccccc21 | 6.0 | 23.6 | 4.1 | 3.9 | 2.0 | -13.8 | /
COc1cc(CN2CCCC(CO)(Cc3ccccc3C)C2)cc2c1OCO2 (stereo not given) | 14.5 | 11.5 | 19.6 | -2.8 | -5.3 | 14.2 | /
CC1CCCN(Cc2cccc(Oc3ccccc3)c2)C1 (stereo not given) | -5.8 | -6.4 | 18.9 | 4.4 | 12.9 | -18.0 | /
Brc1ccc(/C=N/Nc2ncnc3c2cnn3Cc2ccccc2)cc1 | -10.9 | 95.3* | -8.2 | -16.0 | 4.5 | -12.4 | 48.4* | FLuc counter=68.5*
CNCCCC12CCC(c3ccccc31)c1ccccc12 | 16.7 | 59.3*! | -21.6 | 7.1 | 8.0 | -6.9 | 32.8
COCCN(C(=O)COC(=O)/C=C/c1nc2ccccc2s1)c1c(N)n(Cc2ccccc2)c(=O)[nH]c1=O | -4.5 | 64.0* | -19.9 | -9.2 | -4.3 | / | 38.6
CCOc1ccc(NC(=O)C2CCCN(S(=O)(=O)c3c(C)noc3C)C2)cc1 (stereo not given) | 22.6 | -2.2 | 8.5 | -23.4 | -8.7 | -73.8 | /
COc1cccc(/C=N/NC(=O)c2cccc(N3CCCC3=O)c2)c1 | -31.4 | 16.9 | -104.7 | -55.8 | -114.2 | -88.7 | /
CC1(C)Cc2c(sc(NC(=O)c3ccc(C(=O)c4ccccc4)cc3)c2C#N)C(C)(C)N1 | 15.2 | 51.6* | -12.6 | -27.5 | 5.4 | -11.4 | 35.4 | FLuc counter=95.2*
COc1ccccc1NC(=O)CNc1ccc(F)c(Cl)c1 | -5.1 | -0.4 | 4.4 | -11.9 | -9.6 | -18.1 | /
CN(C)CCN(C)Cc1ccccc1Sc1cccc2ccccc12 | -1.7 | 64.2* | -8.8 | -11.3 | 13.2 | -17.0 | 43.0* | FLuc counter=69.1*
C[C@H]1COC(=O)[C@H](NC(=O)OCC2c3ccccc3-c3ccccc32)C/C=C\C[C@H](CC(=O)N(CCO)Cc2ccccc2)C(=O)N1 | -6.9 | 9.3 | / | -2.7 | 38.5 | / | /
O=C(NCCOc1ccccc1F)c1ccc2c(=O)n3c(nc2c1)CCC3 | -95.1 | -26.6 | / | -94.7 | -59.0 | / | /
CC(=O)NC1=C(Nc2ccc(N(C)C)cc2)C(=O)c2ccccc2C1=O | -128.3 | 69.9* | -19.8 | -185.3 | -58.9 | -141.1 | 45.3* | FLuc counter=114.8*
O=C(Nc1ccc(NC(=O)C2CCCCC2)cn1)c1ccco1 | -69.5 | -29.3 | 57.6 | -38.3 | -31.6 | -121.3 | /
C=C(C)COc1ccc(-c2[nH]ncc2-c2ccc(OC)cc2)c(O)c1 | 10.0 | 62.6* | 7.3 | -4.1 | -7.4 | 3.2 | 65.1* | FLuc counter=28.9
O=C(CNc1ccc(F)cc1)N/N=C/c1c(O)ccc2ccccc12 | 16.8 | 72.1* | 58.5 | -16.5 | -1.0 | 38.7 | 77.0* | FLuc counter=27.9
CCN(CCNCC(O)COCc1ccc(Cl)cc1)c1cccc(C)c1 (stereo not given) | 13.7 | 38.8 | 16.7 | 13.6 | 9.2 | -5.3 | /
SMILES | Jurkat NFkB inh | Mdm2 MdmX PPI | aSyn 5UTR inh | 697 NFkB inh | Gli-Sufu antag | KLF5 inh | Mdm2 MdmX conf | others
COc1cc(/C=N/NC(=Nc2ccc(C)cc2)c2nc3ccccc3s2)ccc1O | -57.7 | 82.8* | -148.5 | -86.3 | -29.1 | -43.5 | 79.5* | FLuc counter=50.8*
COC(=O)C1=C(C)N(c2ccc(Cl)c(Cl)c2)C(=O)C1 | 37.0 | 96.9* | 1.7 | 27.4 | 9.5 | -9.0 | 30.1
COc1ccccc1NC(=O)Nc1ccc(F)c(F)c1 | -9.5 | -28.7 | -66.1 | 20.0 | -21.2 | -41.9 | /
COc1ccc(C(=O)N/N=C/c2ccc3cccc(OCc4ccccc4)c3n2)cc1 | -0.6 | 59.3* | -35.8 | -25.2 | -6.4 | -11.7 | 16.0
CCOC(=O)Cn1c(-c2ccccn2)nc2ccccc21 | 10.3 | 16.3 | 7.5 | 18.0 | 2.8 | -22.1 | /
O=C(N/N=C/c1ccccc1Cl)c1ccncc1 | -5.3 | -0.6 | 0.9 | 4.5 | 5.4 | -30.5 | /
COc1ccccc1NCC(=O)N/N=C/c1c(O)ccc2ccccc12 | 8.0 | 86.7* | 37.2 | 6.8 | 2.4 | 36.1 | 77.5* | FLuc counter=24.6
Cc1ccc(N(CC(=O)NC2CCCCC2)S(=O)(=O)c2cccs2)cc1 | 1.3 | 66.1* | 4.6 | -4.2 | 4.1 | -14.9 | 11.6
CCOC(=O)c1c(NC(=O)CSc2nc3cc(Cl)ccc3c(=O)n2Cc2ccco2)sc(C(=O)N(C)C)c1C | 10.2 | 18.1 | 24.3 | 5.5 | 27.5 | -20.9 | /
Cc1ccc(CNC(=O)Cn2ccc3cc(S(=O)(=O)N4CCCC4)ccc32)o1 | -8.6 | 23.9 | -5.8 | 3.7 | 34.1 | -1.3 | /
COc1ccccc1N1CCN(S(=O)(=O)c2c(C(=O)N3CCOCC3)c(C)n(C)c2C)CC1 | 2.4 | -21.6 | 3.3 | 2.5 | 2.9 | -32.9 | /
COc1ccc(/C=N/OCC(=O)N=Nc2c(O)[nH]c3ccc(Br)cc23)cc1OC | 4.3 | 10.2 | -29.0 | 7.6 | 6.4 | 14.4 | /
Nc1ccc(-c2nc3cc(N)ccc3o2)cc1 | -104.2 | -98.9 | -52.1 | -134.2 | -69.2 | -87.6 | /

Screening data deposited in PubChem by several laboratories.
